LGR2 antag – inhibitors of bursicon-induced Drosophila LGR2 receptor cAMP signaling; HEK293 LGR2, CRE-luciferase, bursicon-stimulated, 4 h; inhibition, % at 9.99 µM; actives 0.35% (n = 380,000);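 active = drop in luminescence signal, shown as inhibition above about 50% in the replicate tests, limit read from the data, passing the limit was not always enough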;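 note: agonist challenge used bursicon conditioned medium at about half maximal strength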
EWS-Fli block – inhibitors of EWS/Fli oncoprotein transcriptional activity; A673 NR0B1-luciferase reporter, viability-normalised; inhibition, % at 12.6 µM; actives 0.67% (n = 350,000); AID 651661;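 active = mean inhibition of at least 50% after viability correction, with every replicate also passing that limit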;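 note: firefly luciferase signal divided by Alamar Blue viability fluorescence both relative to DMSO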
TROY signal inh – blocks TROY-dependent signaling in reporter cells; Q293 LMP1-TROYcd NF-kB luciferase reporter, 4 h; inhibition, % at 10 µM; actives 0.98% (n = 360,000); AID 1347056;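 active = compounds whose plate-normalised and pattern-corrected inhibition of the luciferase reporter signal at the single screening dose is 50% or more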
TWEAK-Fn14 inh – blocks TWEAK-Fn14 interaction in a reporter cell assay | actives 2% (n = 360,000) | inhibition, % at 10 µM | TWEAK-stimulated Fn14 reporter cells, luciferase luminescence, 8 h; in the data active = inhibition above about 50%
EBV LMP1 NFkB – Epstein-Barr LMP1 NF-kappaB reporter inhibition | LMP1-induced NF-kappaB luciferase reporter cells, luminescence | inhibition, % at 12.5 µM | actives 0.69% (n = 350,000); in the data active = inhibition above about 41%;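 note: 0% = neutral control wells and 100% = reference inhibitor control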
The depositor's hits bear a star; . = not tested or not shown; ! = a repeat was not active. Only some compounds are listed: those with a hit (about 2.5% of all), similar ones and a draw of the others.

SMILES	LGR2 antag	EWS-Fli block	TROY signal inh	TWEAK-Fn14 inh	EBV LMP1 NFkB
COC(=O)C1=C(c2ccc(OCc3ccccc3)cc2)C[C@@H]2CC[C@H]1N2C	1	-1	57*	31	-5
COc1ccc(OC)c(-n2c(O)c(/C=C3\C(C)=Nc4ccccc43)c(=O)[nH]c2=O)c1	2	10	7	7	.
COc1ccc(CC(=O)N2CCN(C)CC2)cc1	.	.	5	18	3
CCN1/C(=C\C=C\C2=[N+](CC)c3ccccc3C2(C)C)C(C)(C)c2ccccc21	.	.	65*	100*	71*
COc1ccc(C#Cc2ccc([C@H]3[C@@H](CO)N4CCCCN(C(=O)Cc5cccnc5)C[C@H]34)cc2)cc1	-11	-11	.	.	.
CCC(C)C1NC(=O)C(NC(=O)C(CC(C)C)N(C)C(=O)C2CCCN2C(=O)C(C)O)C(C)OC(=O)C(Cc2ccc(OC)cc2)N(C)C(=O)C2CCCN2C(=O)C(CC(C)C)NC(=O)[C@H](C)C(=O)[C@H](C(C)C)OC(=O)CC1O (stereo partly specified)	101*	72*	85*	102*	93*
COC(=O)C1=Nc2ccccc2/C1=C\c1c(O)n(-c2ccc(OC)cc2)c(=O)[nH]c1=O	.	.	35	65*	4
O=[N+]([O-])c1c(Cl)c(Cl)c(Cl)c(Cl)c1Cl	15	3	-1	5	3
CCN1[C@@H]2Cn3c(ccc(-c4ccc(OC)cc4)c3=O)[C@H]1[C@@H](C(=O)OC)[C@@H]2CO	16	3	.	.	.
CCCN1[C@@H]2Cn3c(ccc(-c4cccc(C(=O)N(C)C)c4)c3=O)[C@H]1[C@@H](C(=O)OC)[C@@H]2CO	5	-6	.	.	.
Cc1ccc(N(C)C(=O)Oc2ccc(C(=O)c3ccc(Cl)cc3)cc2)cc1	.	.	.	68*	7
COc1ccc(C#Cc2ccc([C@@H]3[C@H]4CN(C(=O)Cc5cccnc5)CCCCN4[C@H]3CO)cc2)cc1	24	-7	.	.	.
Cc1cccc(Cn2cc(C=O)c3ccccc32)c1	14	15	26	25	51*
CCCCn1nnnc1C(CCc1ccccc1)N1CCC(n2c(=O)[nH]c3ccccc32)CC1 (stereo unspecified)	106*	15	27	31	.
CCCc1nc2ccc(Br)cc2c(=O)n1-c1ccc([N+](=O)[O-])c(C(F)(F)F)c1	28	.	47	46	44*
COc1cc([C@@H]2c3cc4c(cc3[C@@H](OC)[C@H]3COC(=O)[C@H]23)OCO4)cc(OC)c1O	-20	63*	11	-4	-2
O=c1[nH]c(=O)n(Cc2ccccc2Cl)c(O)c1/C=C1/C=CC=N1	-4	60*	17	44	17
N#Cc1cccc(-c2ccc([C@H]3[C@@H](CO)N4CCCCN(C(=O)Cc5cccnc5)C[C@H]34)cc2)c1	9	-2	.	.	.
O=C(O)[C@H]1[C@H](CO)[C@H]2Cn3c(ccc(-c4cccnc4)c3=O)[C@@H]1N2C(=O)Nc1cc(F)ccc1F	9	-3	.	.	.
C=C(C)CSc1nnc([C@@H](N)Cc2c[nH]c3ccccc23)o1	.	.	-12	-3	-3
COc1ccc(OC(=O)N(C)C[C@H]2OCc3ccccc3-c3c(n(C)c4ccccc34)C(=O)N([C@@H](C)CO)C[C@H]2C)cc1	-7	17	.	.	.
CCC(c1nnnn1-c1ccc(OC)cc1)N1CCC(n2c(=O)[nH]c3ccccc32)CC1 (stereo unspecified)	-1	-14	22	7	.
C[N+](C)(C)CC#CCOC(=O)Nc1cccc(Cl)c1	-4	-9	1	6	82*
O=C(O)[C@H]1[C@H](CO)[C@H]2Cn3c(ccc(-c4cccc(F)c4)c3=O)[C@@H]1N2CCc1ccccc1	-12	-2	.	.	.
CC(=O)OC[C@]12CCC(C)=C[C@H]1O[C@@H]1[C@H](O)[C@@H](OC(C)=O)[C@@]2(C)[C@]12CO2	104*	56*	84*	98*	74*
SMILES	LGR2 antag	EWS-Fli block	TROY signal inh	TWEAK-Fn14 inh	EBV LMP1 NFkB
OC1C2CN3CN(C2)CC1(c1ccccc1)C3 (stereo unspecified)	4	2	6	8	-4
c1ccc(P(c2ccccn2)c2ccccn2)cc1	3	14	59*	12	0
CCc1ccc(N2C(=O)NC(=O)/C(=C/c3cccn3CCOc3ccc(C(C)CC)cc3)C2=O)cc1 (stereo unspecified)	-14	25	41	65*	-34
CC=Cc1ccc2n(c1=O)C[C@@H]1[C@@H](CO)[C@H](C(=O)N(C)C)[C@H]2N1C (mixture of isomers)	-20	-6	.	.	.
CC(=O)c1c(C)n(C2CCCCC2)c2ccc(O)cc12	25	4	53*	86*	70*
C/C=C(\C)C(=O)N[C@@H](c1ccccc1)[C@@H](O)C(=O)O[C@H]1C[C@@]2(O)[C@@H](OC(=O)c3ccccc3)C3[C@](C)(C(=O)[C@H](O)C(=C1C)C2(C)C)[C@@H](O)C[C@H]1OC[C@@]31OC(C)=O (stereo partly specified)	19	57*	17	9	18
COc1ccccc1/C=C1\C(=O)NC(=S)N(c2ccccc2)C1=O	-4	9	-7	12	.
C=C(C=O)CC1CC(O)[C@]2(C)OC3CC4OC5C[C@]6(C)O[C@]7(C)CCC8OC9C[C@]%10(C)OC%11C(C)=CC(=O)OC%11CC%10OC9C[C@@H](C)C8OC7CC6O[C@]5(C)CC5OC5C4OC3CC2O1 (stereo partly specified)	.	.	89*	108*	74*
CCOc1ccc(-c2cc(C)[n+](CCc3ccc(OC)c(OC)c3)c(-c3ccc(OCC)cc3)c2)cc1	27	51*	53*	7	10
C/C=C/c1ccc(C2[C@H]3CNC[C@@H]2N3CC2CCCCC2)cc1 (stereo partly specified)	-5	76*	.	.	.
CN(Cc1cccc(-c2cccnc2)c1)C(=O)Oc1ccc([N+](=O)[O-])cc1	29	-13	56*	83*	.
COC(=O)[C@H]1[C@H](CO)[C@H]2Cn3c(ccc(-c4ccncc4)c3=O)[C@@H]1N2S(=O)(=O)c1ccccc1F	-14	1	.	.	.
O=C(Cc1ccccn1)N1CCCCN2[C@@H](CO)[C@@H](c3ccc(-c4ccc(F)cc4)cc3)[C@@H]2C1	1	6	.	.	.
CN1[C@@H]2CC[C@H]1CC(OC(=O)C1C=Nc3ccccc31)C2 (stereo partly specified)	-4	-7	1	3	82*
CC(=O)O[C@@]12CO[C@@H]1C[C@H](O)[C@@]1(C)C(=O)[C@H](O)C3=C(C)[C@@H](O)C[C@@](O)([C@@H](OC(=O)c4ccccc4)C12)C3(C)C (stereo partly specified)	9	-10	-27	8	-40
O=c1[nH]c(=O)n(-c2ccccc2)c(O)c1/C=C1/C(c2ccccc2)=Nc2ccccc21	6	.	-35	38	-8
COc1ccc(C(c2nnnn2-c2ccc3c(c2)OCCO3)N2CCC(n3c(=O)[nH]c4ccccc43)CC2)cc1 (stereo unspecified)	12	0	14	46	.
CCCCn1c(N)c(C(=O)OCCOC)c2nc3ccccc3nc21	-9	8	3	3	.
O=C(Cc1cccnc1)N1CCCCN2[C@@H](CO)[C@@H](c3ccc(/C=C/c4ccccc4)cc3)[C@@H]2C1	-3	2	.	.	.
N#Cc1ccc(Cn2cc(C=O)c3ccccc32)cc1	17	28	5	9	3
CCN1C(=O)/C(=C/c2ccc(N(CC)CC)cc2OC)C(=O)NC1=S	10	.	10	67*	-17
